Results published in PubChem BioAssay AID1159580 (chemical genetic matrix, 2015).
Screen size: about 5,500 compounds; about 2,000 (36%) were called active. Not shown: some 18% with an inconclusive outcome. The list shows a part of the results. Values without a mark were called inactive. No stated cut-off is given here; in the data, active means normalized growth mostly below about 0.91 (no sharp cut-off); inconclusive means no clear call, values can overlap the other calls; inactive means mostly above about 0.92.

Assay: chemical genetic growth profiling, strain panel (AID 1159580);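 further: tested at 20 µM; growth read once vehicle control cultures reached saturation at 30 °C; 1 = growth at the plate median or of vehicle wells; lower values mean less growth of the strain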
Conditions: growth OD
[1] = S. cerevisiae deletion strains, locus YDL101C, strain DUN1, hits give low values
[2] = S. cerevisiae deletion strains, locus YHR030C, strain SLT2, hits give low values
[3] = S. cerevisiae deletion strains, locus YAL013W, strain DEP1, hits give low values
[4] = S. cerevisiae deletion strains, locus YBR229C, strain ROT2, hits give low values
[5] = S. cerevisiae deletion strains, locus YCL061C, strain MRC1, hits give low values
[6] = S. cerevisiae deletion strains, locus YDL134C, strain PPH21, hits give low values
[7] = S. cerevisiae deletion strains, locus YDR150W, strain NUM1, hits give low values
[8] = S. cerevisiae deletion strains, locus YEL061C, strain CIN8, hits give low values
[9] = S. cerevisiae deletion strains, locus YGR078C, strain PAC10, hits give low values
[10] = S. cerevisiae deletion strains, locus YHR087W, strain rtc3, hits give low values
[11] = S. cerevisiae deletion strains, locus YJL187C, strain SWE1, hits give low values
[12] = S. cerevisiae deletion strains, locus YJR043C, strain POL32, hits give low values
[13] = S. cerevisiae deletion strains, locus YJR075W, strain HOC1, hits give low values
[14] = S. cerevisiae deletion strains, locus YLR039C, strain RIC1, hits give low values
[15] = S. cerevisiae deletion strains, locus YLR058C, strain SHM2 (second series), hits give low values
[16] = S. cerevisiae deletion strains, locus YLR085C, strain ARP6, hits give low values
[17] = S. cerevisiae deletion strains, locus YLR262C, strain YPT6, hits give low values
[18] = S. cerevisiae deletion strains, locus YML094W, strain GIM5, hits give low values
[19] = S. cerevisiae deletion strains, locus YMR219W, strain ESC1, hits give low values
[20] = S. cerevisiae deletion strains, locus YMR263W, strain SAP30, hits give low values
[21] = S. cerevisiae deletion strains, locus YMR307W, strain GAS1, hits give low values
[22] = S. cerevisiae deletion strains, locus YNL153C, strain GIM3, hits give low values
[23] = S. cerevisiae deletion strains, locus YNL298W, strain CLA4 (second series), hits give low values
[24] = S. cerevisiae deletion strains, locus YNL322C, strain KRE1, hits give low values
[25] = S. cerevisiae deletion strains, locus YNR030W, strain Alg12, hits give low values
[26] = S. cerevisiae deletion strains, locus YPL055C, strain LGE1, hits give low values
[27] = S. cerevisiae deletion strains, locus YPL241C, strain CIN2, hits give low values
[28] = S. cerevisiae deletion strains, locus YPR135W, strain CTF4, hits give low values
[29] = S. cerevisiae deletion strains, locus YNL128W, strain TEP1, hits give low values
[30] = S. cerevisiae strains, strain wild type, hits give low values

O=C(Nc1cc(C(F)(F)F)cc(C(F)(F)F)c1)C(Cl)(Cl)Cl
normalized growth (S. cerevisiae deletion strains, locus YAR019C, strain CDC15, hits give low values): 0.964 | normalized growth (S. cerevisiae deletion strains, locus YBL105C, strain PKC1, hits give low values): 0.958 | normalized growth (S. cerevisiae deletion strains, locus YBR135W, strain CKS1, hits give low values): 0.962 | normalized growth (S. cerevisiae deletion strains, locus YBR136W, strain MEC1, hits give low values): 0.965 | normalized growth (S. cerevisiae deletion strains, locus YBR160W, strain CDC28, hits give low values): 0.969 | normalized growth (S. cerevisiae deletion strains, locus YDL017W, strain CDC7, hits give low values): 0.959 | normalized growth (S. cerevisiae deletion strains, locus YDL028C, strain MPS1, hits give low values): 0.966 | normalized growth [1]: 0.97 | normalized growth (S. cerevisiae deletion strains, locus YDL108W, strain KIN28, hits give low values): 0.957 | normalized growth (S. cerevisiae deletion strains, locus YDL132W, strain cdc53, hits give low values): 0.955 | normalized growth (S. cerevisiae deletion strains, locus YDL214C, strain PRR2, hits give low values): 0.919 | normalized growth (S. cerevisiae deletion strains, locus YDR052C, strain DBF4, hits give low values): 0.964 | normalized growth (S. cerevisiae deletion strains, locus YDR054C, strain cdc34, hits give low values): 0.948 | normalized growth (S. cerevisiae deletion strains, locus YDR226W, strain ADK1, hits give low values): 0.959 | normalized growth (S. cerevisiae deletion strains, locus YDR477W, strain SNF1, hits give low values): 0.921 | normalized growth (S. cerevisiae deletion strains, locus YER123W, strain YCK3, hits give low values): 0.878 | normalized growth (S. cerevisiae deletion strains, locus YER133W, strain GLC7, hits give low values): 0.918 | normalized growth (S. cerevisiae deletion strains, locus YFL009W, strain cdc4, hits give low values): 0.951 | normalized growth (S. cerevisiae deletion strains, locus YFL029C, strain CAK1, hits give low values): 0.962 | normalized growth (S. cerevisiae deletion strains, locus YFR003C, strain YPI1, hits give low values): 0.955 | normalized growth (S. cerevisiae deletion strains, locus YFR019W, strain FAB1, hits give low values): 0.957 | normalized growth (S. cerevisiae deletion strains, locus YFR028C, strain CDC14, hits give low values): 0.962 | normalized growth (S. cerevisiae deletion strains, locus YGR040W, strain KSS1, hits give low values): 0.929 | normalized growth (S. cerevisiae deletion strains, locus YGR052W, strain FMP48, hits give low values): 0.911 | normalized growth (S. cerevisiae deletion strains, locus YGR092W, strain DBF2, hits give low values): 0.879 | normalized growth [2]: 0.829 (active) | normalized growth (S. cerevisiae deletion strains, locus YHR079C, strain IRE1, hits give low values): 0.843 | normalized growth (S. cerevisiae deletion strains, locus YHR082C, strain KSP1, hits give low values): 0.932 | normalized growth (S. cerevisiae deletion strains, locus YHR205W, strain SCH9, hits give low values): 0.815 | normalized growth (S. cerevisiae deletion strains, locus YIL147C, strain SLN1, hits give low values): 0.96 | normalized growth (S. cerevisiae deletion strains, locus YJL095W, strain BCK1, hits give low values): 0.828 | normalized growth (S. cerevisiae deletion strains, locus YJL128C, strain PBS2, hits give low values): 0.883 | normalized growth (S. cerevisiae deletion strains, locus YJL157C, strain FAR1, hits give low values): 0.932 | normalized growth (S. cerevisiae deletion strains, locus YJR016C, strain ILV3, hits give low values): 0.956 | normalized growth (S. cerevisiae deletion strains, locus YJR066W, strain TOR1 (second series), hits give low values): 0.947 | normalized growth (S. cerevisiae deletion strains, locus YJR066W, strain TOR1, hits give low values): 0.955 | normalized growth (S. cerevisiae deletion strains, locus YKL048C, strain ELM1, hits give low values): 0.931 | normalized growth (S. cerevisiae deletion strains, locus YKL067W, strain YNK1, hits give low values): 0.932 | normalized growth (S. cerevisiae deletion strains, locus YKL101W, strain HSL1, hits give low values): 0.918 | normalized growth (S. cerevisiae deletion strains, locus YKL193C, strain SDS22, hits give low values): 0.95 | normalized growth (S. cerevisiae deletion strains, locus YKL203C, strain TOR2, hits give low values): 0.969 | normalized growth (S. cerevisiae deletion strains, locus YLR113W, strain HOG1, hits give low values): 0.853 (active) | normalized growth (S. cerevisiae deletion strains, locus YLR133W, strain CKI1, hits give low values): 0.934 | normalized growth (S. cerevisiae deletion strains, locus YLR403W, strain SFP1, hits give low values): 0.916 | normalized growth (S. cerevisiae deletion strains, locus YML070W, strain DAK1, hits give low values): 0.891 | normalized growth (S. cerevisiae deletion strains, locus YMR001C, strain CDC5, hits give low values): 0.963 | normalized growth (S. cerevisiae deletion strains, locus YMR205C, strain PFK2 (second series), hits give low values): 0.926 | normalized growth (S. cerevisiae deletion strains, locus YMR277W, strain FCP1, hits give low values): 0.956 | normalized growth (S. cerevisiae deletion strains, locus YNL006W, strain LST8, hits give low values): 0.974 | normalized growth (S. cerevisiae deletion strains, locus YNL020C, strain ARK1, hits give low values): 0.92 | normalized growth (S. cerevisiae deletion strains, locus YNL161W, strain CBK1, hits give low values): 0.957 | normalized growth (S. cerevisiae deletion strains, locus YNL183C, strain NPR1, hits give low values): 0.913 | normalized growth (S. cerevisiae deletion strains, locus YNL207W, strain RIO2, hits give low values): 0.955 | normalized growth (S. cerevisiae deletion strains, locus YNL222W, strain SSU72, hits give low values): 0.967 | normalized growth (S. cerevisiae deletion strains, locus YNL307C, strain MCK1 (second series), hits give low values): 0.869 | normalized growth (S. cerevisiae deletion strains, locus YOL078W, strain AVO1, hits give low values): 0.961 | normalized growth (S. cerevisiae deletion strains, locus YOL136C, strain PFK27, hits give low values): 0.89 | normalized growth (S. cerevisiae deletion strains, locus YOR061W, strain CKA2, hits give low values): 0.96 | normalized growth (S. cerevisiae deletion strains, locus YOR119C, strain RIO1, hits give low values): 1 | normalized growth (S. cerevisiae deletion strains, locus YOR231W, strain MKK1, hits give low values): 0.896 | normalized growth (S. cerevisiae deletion strains, locus YOR329C, strain SCD5, hits give low values): 0.959 | normalized growth (S. cerevisiae deletion strains, locus YPL031C, strain PHO85, hits give low values): 0.904 | normalized growth (S. cerevisiae deletion strains, locus YPL153C, strain RAD53, hits give low values): 0.889 | normalized growth (S. cerevisiae deletion strains, locus YPL204W, strain HRR25, hits give low values): 0.879 | normalized growth (S. cerevisiae deletion strains, locus YPL209C, strain IPL1, hits give low values): 0.964 | normalized growth (S. cerevisiae deletion strains, locus YPL256C, strain CLN2, hits give low values): 0.77 (active) | normalized growth (S. cerevisiae deletion strains, locus YPR025C, strain CCL1, hits give low values): 0.969 | normalized growth (S. cerevisiae deletion strains, locus YPR106W, strain ISR1, hits give low values): 0.958 | normalized growth (S. cerevisiae deletion strains, locus YPR111W, strain DBF20, hits give low values): 0.941 | normalized growth (S. cerevisiae deletion strains, strain NNK1, hits give low values): 0.96 | normalized growth (S. cerevisiae deletion strains, strain TSCII, hits give low values): 0.957

CC(C)(CC(=O)O)CC(=O)Nc1cc(C(F)(F)F)cc(C(F)(F)F)c1
normalized growth [3]: 0.997 | normalized growth [4]: 1.01 | normalized growth [5]: 1.03 | normalized growth [1]: 0.997 | normalized growth [6]: 0.999 | normalized growth [7]: 0.993 | normalized growth [8]: 0.998 | normalized growth [9]: 1.01 | normalized growth (S. cerevisiae deletion strains, locus YGR229C, strain SMI1, hits give low values): 1 | normalized growth [2]: 1.01 | normalized growth [10]: 1 | normalized growth [11]: 1 | normalized growth [12]: 0.997 | normalized growth [13]: 0.997 | normalized growth [14]: 1.03 | normalized growth [15]: 1.01 | normalized growth [16]: 1.03 | normalized growth [17]: 1.02 | normalized growth [18]: 0.969 | normalized growth [19]: 1.01 | normalized growth [20]: 1.05 | normalized growth [21]: 0.967 | normalized growth [22]: 1.01 | normalized growth [23]: 1.01 | normalized growth [24]: 0.973 | normalized growth [25]: 0.537 (active) | normalized growth (S. cerevisiae deletion strains, locus YOL006C, strain TOP1, hits give low values): 0.964 | normalized growth [26]: 1.01 | normalized growth [27]: 0.639 (active) | normalized growth [28]: 1.06

CCOC(=O)C(O)(c1ccc(N)c(C)c1)C(F)(F)F (stereo not drawn)
normalized growth [3]: 0.995 | normalized growth [4]: 1 | normalized growth [1]: 0.996 | normalized growth [7]: 0.928 | normalized growth [8]: 0.988 | normalized growth [9]: 0.992 | normalized growth [2]: 0.953 | normalized growth [10]: 1.02 | normalized growth [11]: 1 | normalized growth [12]: 0.925 | normalized growth [13]: 0.991 | normalized growth [14]: 0.988 | normalized growth [15]: 1.01 | normalized growth [16]: 0.996 | normalized growth [17]: 1.02 | normalized growth [18]: 0.991 | normalized growth [19]: 0.982 | normalized growth [20]: 0.999 | normalized growth [21]: 0.946 | normalized growth [29]: 1.01 | normalized growth [22]: 0.993 | normalized growth [23]: 1 | normalized growth [24]: 1 | normalized growth [25]: 1.01 | normalized growth [26]: 0.935 | normalized growth [27]: 0.996 | normalized growth [28]: 0.982 | normalized growth [30]: 0.981

O=C(CN1CCOCC1)Nc1cc(C(F)(F)F)cc(C(F)(F)F)c1
normalized growth [3]: 0.999 | normalized growth [4]: 1.01 | normalized growth [5]: 1.01 | normalized growth [1]: 1 | normalized growth [6]: 0.995 | normalized growth [7]: 1 | normalized growth [8]: 1.01 | normalized growth [9]: 1.01 | normalized growth [2]: 1.02 | normalized growth [10]: 0.995 | normalized growth [12]: 0.974 | normalized growth [13]: 0.986 | normalized growth [14]: 1.06 | normalized growth [15]: 1 | normalized growth [16]: 0.988 | normalized growth [17]: 1.05 | normalized growth [18]: 0.996 | normalized growth [19]: 1.01 | normalized growth [20]: 0.986 | normalized growth [21]: 1.01 | normalized growth [29]: 0.993 | normalized growth [22]: 0.99 | normalized growth [23]: 0.992 | normalized growth [24]: 1 | normalized growth [25]: 0.994 | normalized growth [26]: 0.972 | normalized growth [27]: 1.07 | normalized growth [28]: 1.02 | normalized growth [30]: 0.999
